This is an account of results in PubChem BioAssay (EPA / NIEHS).

A structure can be active in one record and inactive in another. Calls of active or inactive are those of the source. How the source made its calls: active means hit-call score of the fitted dose curve at least 0.9, where 1 is the maximum; inactive means score below 0.9.

The term AC50 denotes the concentration at which the activity in the assay is half-maximal.

This experiment is described as follows: ATG_E_Box_CIS: Attagene CIS-FACTORIAL HepG2 Assay for human Enhancer Box (E-box) (AID 2282936). Conditions: HepG2 E-box cis-reporter transcription, actives raise or lower the signal. The protocol:
ATG_CIS is a cell-based, multiplexed-readout assay that uses HepG2, a human liver cell line, with measurements taken at 24 hours after chemical dosing in a 24-well plate.ATG_E_Box_CIS is one of 52 assay component(s) measured or calculated from the ATG_CIS assay. It is designed to make measurements of mRNA induction, a form of inducible reporter, as detected with fluorescence intensity signals by Reverse transcription polymerase chain reaction (RT-PCR) and Capillary electrophoresis technology.Data from the assay component ATG_E_Box_CIS was analyzed into 1 assay endpoint. This assay endpoint, ATG_E_Box_CIS, was analyzed with bidirectional fitting relative to DMSO as the negative control and baseline of activity. Using a type of inducible reporter, measures of mRNA for gain or loss-of-signal activity can be used to understand the reporter gene at the transcription factor-level as they relate to the gene USF1. Furthermore, this assay endpoint can be referred to as a primary readout, because this assay has produced multiple assay endpoints where this one serves a reporter gene function. To generalize the intended target to other relatable targets, this assay endpoint is annotated to the dna binding intended target family, where the subfamily is basic helix-loop-helix protein.
Human liver HepG2 cells are transiently transfected with multiple reporter transcription units (MRTUs) in 6-well plates using FuGene 6 reagent (Roche; 3 ml FuGene/1 mg DNA). The MRTU constructs are regulated by a cis-regulating element (promoter). […] A major difference between the CIS and TRANS system is that in CIS activities of endogenous TFs are measured, whereas the TRANS assay evaluates changes in activities of exogenous, chimeric NR-Gal4 proteins. […] At the end of 24 hour incubation, total RNA was isolated using TriZol reagent (Invitrogen). The isolated RNA is then reverse-transcribed using oligo(dT) primer and Mo-MLV reverse transcriptase (Invitrogen) with DNAse I (Ambion) treatment for 30 min. The one-tenth of the produced cDNA was amplified by PCR using Taq DNA polymerase (Invitrogen) and two reporter sequence-specific primers. The PCR products were fluorescently labeled by primer extension with 6-arboxyfluorescein (6-FAM) 5'-labeled reporter sequence-specific primer (2 min at 95 C, 20 s at 68 C and 10 min at 72 C) and these products were digested with 5U of HpaI (New England Biolabs) for 2h at 37 C. The fragments were purified using Qiaquick PCR columns (Qiagen), analyzed on an ABI 3130xL genetic analyzer (Applied Biosystems) with peak positions identified by using a set of X-rhodamine (ROX)-labeled MapMarker1000 molecular weight standards (BioVentures). The raw capillary electrophoresis data was processed using Attagraph software (Attagene).
Consider `CCc1cccc(CC)c1N(COC)C(=O)CS(=O)(=O)O`, for which the result was inactive.
The same measure, in the same setting: as for `COCC1CCC(CO)CC1` (stereo not given), the entry is “inactive”; as for `CCOC(OCC)C(=O)c1ccccc1`, “inactive”.
As for `CC(C)(c1ccc(Oc2ccc(N)cc2)cc1)c1ccc(Oc2ccc(N)cc2)cc1`, the result was inactive.
Still for that read-out and setting: as for `CCN(CC)CC`, the entry is “inactive”; as for `COC1=CC(=O)C[C@@H](C)[C@]12Oc1c(Cl)c(OC)cc(OC)c1C2=O`, “inactive”; as for `CCC(C)c1nccnc1OC` (stereo not given), “inactive”.
Regarding `C=CC(=O)OCCC(F)(F)C(F)(F)C(F)(F)C(F)(F)C(F)(F)C(F)(F)C(F)(F)C(F)(F)F`, the outcome was inactive.
Still for that read-out and setting: as for `Cc1ccc(N=Nc2c(O)ccc3ccccc23)c(C)c1`, the entry is “inactive”; as for `CCCCC(CC)C(=O)OCCOCCOCCOCCOC(=O)C(CC)CCCC` (stereo not given), “inactive”; as for `Oc1ccc(Cc2ccccc2O)cc1`, “inactive”.
Still for that read-out and setting: as for `CC(C)(C)c1ccc(O)c(O)c1`, the entry is “inactive”.
Take `O=C(O)CCC(F)(F)C(F)(F)C(F)(F)C(F)(F)C(F)(F)C(F)(F)F`: the outcome was inactive.
On to `C=CC(=O)OCC(CO)(COCC(COC(=O)C=C)(COC(=O)C=C)COC(=O)C=C)COC(=O)C=C`, for which the AC50 is 2.52 µM (active).
For `Nc1cc(Cl)c(-c2cc(Cl)c(N)cc2Cl)cc1Cl`, the result was inactive.
Same read-out and setting: to `CCCCC(CC)C(=O)O` (stereo not given) belongs “inactive”; to `COc1ccc(C#N)cc1`, “inactive”.
Turning to `CCCCCCCCCCCC[N+](C)(C)Cc1ccccc1`, the AC50 is 12.4 µM (active) and the result was inactive.
In the case of `COc1cc(OC)nc(NC(=O)NS(=O)(=O)Nc2ccccc2C(=O)N(C)C)n1`, the outcome was inactive.
`NCc1cccc(CN)c1`: the result was inactive.
Same read-out and setting: to `Oc1c(Cl)ccc(Cl)c1Cl` belongs “inactive”; to `CC(=O)CC(C)C`, “inactive”.
Still for that read-out and setting: as for `CCCCCCCCC1CCC(=O)O1` (stereo not given), the entry is “inactive”; as for `CCCCc1ccc2ccccc2c1S(=O)(=O)O`, “inactive”.
Same read-out and setting: to `FC1(F)C=CC(F)(F)C1(F)F` belongs “inactive”; to `Clc1ccc2c(Cl)ccnc2c1`, “inactive”.
Take `CC(C)c1c(C(=O)Nc2ccccc2)c(-c2ccccc2)c(-c2ccc(F)cc2)n1CC[C@@H](O)C[C@@H](O)CC(=O)O`: the AC50 is 28.2 µM (active) and the outcome was inactive.
Take `O=C(c1cc(O)c(O)c(O)c1)c1ccc(O)c(O)c1O`: the result was inactive.
On the same count and under the same terms, as for `OCC(CO)(CBr)CBr`, the entry is “inactive”.
The same measure, in the same setting: as for `Nc1ccn([C@@H]2O[C@H](CO)[C@@H](O)C2O)c(=O)n1` (stereo not given in full), the entry is “inactive”; as for `O=S(=O)(O)c1ccccc1`, “inactive”.
As for `O=S(=O)(O)C(F)(F)C(F)(F)C(F)(F)C(F)(F)C(F)(F)C(F)(F)C(F)(F)C(F)(F)C(F)(F)C(F)(F)F`, the outcome was inactive.
The same measure, in the same setting: as for `Cc1cc(C(=C2C=CC(=Nc3ccc(S(=O)(=O)O)cc3)C=C2)c2ccc(Nc3ccc(S(=O)(=O)O)cc3)cc2)cc(S(=O)(=O)O)c1N`, the entry is “inactive”; as for `NC(C(F)(F)F)C(F)(F)F`, “inactive”.
In the case of `CCCCCCCCCCCCOC(=O)c1cc(O)c(O)c(O)c1`, the concentration at half-maximal activity (AC50) is 2.92 µM (active).
Same read-out and setting: as for `N=C(N)c1ccc(OCCCCCOc2ccc(C(=N)N)cc2)cc1`, the figure is 137 µM (active).
As for `O=C(O)c1cccc(C(=O)O)n1`, the result was inactive.
On the same count and under the same terms, as for `CC(O)COc1ccccc1` (stereo not given), the entry is “inactive”.
